The full ranking holds about 2,300 sequences; the median of “median log2 fold change of GCK-ALFA target abundance (FLAG IP / Myc IP barcode read proportion)” is about 0.095, and the lowest 2% start at about -0.47. The sample as a whole holds a higher share of the lowest values than the screen did.
B1: LC3A_28_811 (protein)
chain: SHVDEVIAAVKEEGEKLKNSKEDVLLEVRVSGDITVEEAERLMDAIEEIARELAKNRKVYIVITAEEPISQEVLDTILDRAEEIEEKYPNVSVIVALPEE
B2: LC3A_3_1711 (protein)
chain: GEELIEEAEKILKEKGLSEETKKAVLEALKALLEKGYINAAKELIKLLKEAKDLSDEVILDFAKDVLEYVKTEDVSEEETIKKIKEEYEIAKNEEEIEEL
B3: LC3A_free_46_2301 (protein)
chain: IKVEIDIYFGAAPLEKIEEAAKRLTETAEKKAKELGAEVEIEVKITKNEDGTYTLEIRITAKVKTLEDANKFIQAISDKVDEINKELGIAAIMSIEVIEE
B4: LC3A_3_1472 (protein)
chain: LEERLEEVLKRLREAGASEEVLEAVREAYEKLKELGHEEAAKTFIEEMEKLVGLPSELLLAFAEDVLAAVEKYADDPEKLIEEIKSIAAATRNEAEIIEL
B5: LC3A_28_903 (protein)
chain: SPALESAEKALKEVKKAVAAGNQEPLVLEVKAPSTQEDVDKLLKLLEEIAEEASKLKGVSIIIDIDESVSQENRDRIIDKAEELEEKYPNVTIIIALPES
B6: LC3A_17_539 (protein)
chain: KEELKEELKKLIEEAEKLVEEVKPYIPEEAEKAKKRLKEAKKLLEEGKLKEAAELLAETADEMADAVSETEWEDPLKRTLLELEFDSLAIEAESILLKLE
B7: LC3A_28_1059 (protein)
chain: MSIEEELEEALEEAREAVERGEEALIELTIDEDATEEDVELVLETMEEIAELTKDLPRTTIVVDVDHKNKEEVTKLVSEKGDRLEKRYPNVTVIIALSEE
B8: LC3A_28_671 (protein)
chain: SALEEQLEKALAEAKKLAAKGEPGVIVIEVPGDATEEEIERLIKTLEEIAEILKDVKGSAIVIELDKDLKEEHRQRIIDAAERINEKYPNVTVIIAMEER
B9: LC3A_45_1922 (protein)
chain: MYEATLDLLVPKELAEEAYELIKKLLEELEKKRGPNFKVDYETLDASYEASKDEEDVYLEVKIYAPTEEEALDAAIEIEEELSKELGGKVASIISVKKVP
B10: LC3A_28_979 (protein)
chain: SALEKELAAKIAEAKKAAAAGEPAVITIKVSGDTNEEQLAKIIETLEEIAEILKDVKGSAIIIDIDRGVDPKHKQKLIDKGEEIEKKYPNVTVIFALEEE
B11: LC3A_36_1337 (protein)
chain: MVVIVLSAASEEVRAAEEAHYRAKGATVFAVAVEDLDEATKEEILAVVKAAGPDADIIIVAVAETEEGLAKVLKKASELADYIEEETGRTVIIEVDLVEK
B12: LC3A_141_370 (protein)
chain: KTVTFTKTFTNSSLDEVIAGMEELEKEVLAAHEKLGGGKVKVTVTVTIKNSKTGETKVIKEEFEADKETLEMIMEGVLIEAASARLTENANITVTVTLEA
B13: LC3A_28_1047 (protein)
chain: SELEENAEKAIAEARKQLEQGEEAVVTLKVPDMPTEEAVRIFRETLERLIALSKEYGGKKISVVVDFDGDQETFDAIVDIAEEAEKADPNLTVIVALSEE
B14: LC3A_28_815 (protein)
chain: MTAEEIIKQIREQAEKGKQSDEMVLIEVKISGTITEEEAKEIMEVIREESAELAKDRPVAVLIDLEAPISQEVIDLIADMAEEIEKELPNVSVIIALPEE
B15: LC3A_free_8_2554 (protein)
chain: ISEEQKAKISEVLDKAEEEIVKKAKEMGVSEEEINELEALMGFLLQDVLDALEEGPEAALKAFEEESKLIVEYAKELGEELAKEVKKVLEEAKKEIEKIL
B16: LC3A_28_1007 (protein)
chain: MSLIEKTKEEIKKALEQAEKGEDAFLEIEIPSTATKEEVEEVLKLIEEAAKEVSKLEGVKLYVVIDDSGSPEIHDLVVDRADEIEEKYPNVSVIIAYDDK
B17: LC3A_free_46_2383 (protein)
chain: YKAEIDIDFGAMDKETAEKIAEEIKKAAEEISKKYGVKVEVEVEIIEDEDGNYYLRVKITIEGEDKEKVEEAVNELIEKIDEIAEKANVSYIISVEFIDE
B18: LC3A_132_253 (protein)
chain: SKELLEKALKELKEILDKIVELLQAGKDPWPAIKELYEKALEYAKKLSLEETEKLAEEVEAYAEKLFAERLDPNNEEARRALEHIEMLLESVLIEKELRS
B19: LC3A_132_254 (protein)
chain: SEELLEKALKELKELLDKIVADLKAGKDPWPTINKLYELALKYAEKLSLEETEKLAEESEKYAEELFAKELDPNDEEARRTLDIVEMLLESVLIEKELRS
B20: LC3A_132_255 (protein)
chain: SKELLEKALKELKEILDKIVELLQAGKDPWPAVKELEEKAEEYAEKLSLEETEELVKESEKYAEELFAARLDPNNEEARRVLDHIEMLFESVLIEKELKS
B21: LC3A_28_1225 (protein)
chain: AAVDAEIAAARAAMAAAAAAGEEATITVKITGKTTLADVKRLMEALRAIVAEHAHLPRISIIIDLSGKVTQEQIDAAAEGGERIEKEFPNVTVILALDEN
B22: LC3A_28_983 (protein)
chain: MDPREQVEELIKKAKEAAAKGEATVFTITVTSTATEEDIELITEGLKEIAEILKDVKGSAIIVDVESGVPEEYIDKIAETMEEIEKANPNVTTIIALDED
B23: LC3A_free_8_2473 (protein)
chain: SVQELVDQITALLDELEEKVREKAKELGVDELDILELELEIGSLIADLISASDGTIEEVKEIAEEGLEEIEELAKELSEEIAEIVRETREKILALLEAAE
B24: LC3A_free_0_2120 (protein)
chain: KKTVVEVVIILDDSTSEEKAKEIHEKLKEEAEKLAKENGGELKSSLSKSDGSYIITLEITFDTEDIDLALEVERKLVEIAEKILKEANVEATIYSSVYLE
B25: LC3A_free_39_2211 (protein)
chain: SEEELEELLKKVAEESGLDYEYIRERVEEIRRVAGLSLEQMLELVKAILEAVREGADAEEILEEVLALAKELVAAGKSPEEIAEALLEEVEDFRNLIPLD
B26: LC3A_free_39_2213 (protein)
chain: SEEELEELLKKVAEESGLDYEYIKKKIEEIQKVAGLSLEQMKKIVEAILEAVKEGANAEEILERILALAKELKAAGKSPEEIAKALLEEVEDYRNLIPLD
B27: LC3A_free_0_2116 (protein)
chain: KKTVVEVLVILDESTTEEEAKKAYEELKKKAEEIAKKYGWEVKVELSKSDGSWIITVTLTSDSTDIDKALEIARELSDAAEEIAKELGLDATIYESVYLE
B28: LC3A_28_1087 (protein)
chain: SELEEQLKKALEEAKKAKEEGKEVTLEITVPDTATEEDIELVKETLKEIAEIAKELPSLSVVINLTGKNAQAKATELSAHAEELEKEVPNLTVIIALDED
B29: LC3A_3_1520 (protein)
chain: MEEIEKEIIKLLKEAGASEETIEKAKELLKLLRERGYLNAMKTLLEELKELKDAPVETIEAFVKDVLELVKTEDLSEEELSKRIKELATIAKNDAEIEEL

biological target: MAP1LC3A, Q9H492; test: median log2 fold change of GCK-ALFA target abundance (FLAG IP / Myc IP barcode read proportion) (log2 ratio); each designed protein is fused to an ALFA-tag nanobody in HEK293 cells to bring the named protein to FLAG-tagged glucokinase (GCK); Myc marks an untargeted standard; higher = target protein stabilised (more abundant); conditions: target protein: 3xFLAG-MCP-GCK-ALFA reporter; HEK293 landing pad (RPLP)
Outline: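 HEK293 landing-pad cells received a recombined binder library fused to the ALFA nanobody and were induced with 2 μg mL^−1 doxycycline, then transfected with a plasmid encoding a FLAG-tagged target and a Myc-tagged standard. Lysates were collected after 48 h for anti-FLAG and anti-Myc immunoprecipitation, and the circular RNA barcodes were reverse transcribed, amplified and sequenced. Target abundance for each binder is the median log2 ratio of FLAG to Myc barcode read proportions. Barcodes had to reach a proportion of at least 10^−7 in both replicates, each binder needed at least 3 barcodes per replicate, a pseudocount of 10^−6 was applied, and the two replicates were pooled.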

Binder | median log2 fold change
B1 | -0.124
B2 | -0.0281
B3 | -0.0458
B4 | 0.213
B5 | -0.303
B6 | -0.51
B7 | -0.148
B8 | 0.0757
B9 | -0.405
B10 | -0.00812
B11 | 0.15
B12 | -0.474
B13 | -0.153
B14 | -0.179
B15 | -0.0712
B16 | -0.353
B17 | 0.115
B18 | 0.0444
B19 | -0.669
B20 | 0.276
B21 | 0.191
B22 | -0.2
B23 | -0.379
B24 | -0.12
B25 | -0.819
B26 | 0.203
B27 | -0.122
B28 | 0.251
B29 | 0.547
